Fluorescence inhibition and growth inhibition data for 45 compounds are collected here from PubChem BioAssay AID1159583 (ICCB-Longwood Screening Facility, Harvard Medical School, 2016).

Several values for one entry are separate records, joined by “and”; a condition that tells them apart may be missing. Equal values may be shown once. The campaign covered roughly 300,000 compounds. About 310 (0.1%) were called active. Cut-off read from the data, not from the text of the source: active = fluorescence inhibition mostly above about 23% (no sharp cut-off); inactive = mostly below about 17%. The sample as a whole holds a higher share of actives than the screen did.

The assay in a line: hypoxia reporter signal reduction in M. tuberculosis – fluorescence, absorbance growth readout, primary screen (AID 1159583). The following applies: M. tuberculosis hypoxia-regulated fluorescent reporter, stronger effect = higher value, concentration not given here; growth inhibition: measured here: M. tuberculosis growth (absorbance).
Regarding `CCN1C(=O)C(CC(=O)Nc2ccccc2)SC1=Nc1ccccn1` (stereo not given), the fluorescence inhibition was 0.176% (inactive) and the growth inhibition is 4.92%.

For `COc1ccc(-c2sc3ccccc3c2C=Cc2ccc(OC)c(OC)c2)cc1`, the fluorescence inhibition is 17.3% (inactive) and the growth inhibition was 10%.

With `O=C(NN=Cc1ccncc1)c1cc2c(ccc3ccccc32)o1`, the fluorescence inhibition was -1.63% (inactive) and the growth inhibition was 10.4%.

Take `CC(=NNC(=S)Nc1ccccc1)c1ccc2c(c1)OCO2`: the fluorescence inhibition was 4.36% (inactive) and the growth inhibition is -7.15%.

With `NC(=NOC(=O)c1ccc2c(c1)OCO2)c1ccc([N+](=O)[O-])cc1`, the fluorescence inhibition was 3.03% (inactive) and the growth inhibition is 4.61%.

As for `CC(=NNC(=O)c1cc(-c2cccnc2)nc2ccccc12)c1ccc(O)cc1O`, the fluorescence inhibition was 2.22% (inactive) and the growth inhibition is 2.87%.

Regarding `COc1ccc(C=NNc2nc(=O)[nH]nc2C)cc1[N+](=O)[O-]`, the fluorescence inhibition is 5.04% (inactive) and the growth inhibition was 5.94%.

Consider `COC(=O)CSc1nc2ccccc2c(=O)n1Cc1ccccc1`, for which the fluorescence inhibition is 5.85% (inactive) and the growth inhibition was 20.4%.

For `N#CC(=Cc1ccc(O)c(O)c1)C(=O)c1ccc(O)c(O)c1`, the fluorescence inhibition is -0.458% (inactive) and the growth inhibition was -7.09%.

With `CCOC(=O)C1=C(N)n2c(sc(=Cc3ccco3)c2=O)=C(C(=O)OC)C1c1ccco1` (stereo not given), the fluorescence inhibition is -1.95% (inactive) and the growth inhibition worked out at -7.35%.

With `O=C(C1=CC(c2csc3ccccc23)CC(OCc2ccc(CO)cc2)O1)N1CCCCCCC1` (stereo not given), the fluorescence inhibition was 5.62% (inactive) and the growth inhibition came to 15.1%.

Take `COc1ccc(C=NN=C(N)c2nonc2N)cc1`: the fluorescence inhibition was 10.3% (inactive) and the growth inhibition was 6.79%.

On to `COc1ccc2ccccc2c1C=NNC(=O)c1cccc(Br)c1`, for which the fluorescence inhibition is 6.25% (inactive) and the growth inhibition amounted to 6.52%.

With `CC(C)C(NC(=O)c1ccccc1)C(=O)OCC(=O)N1CCCc2ccccc21` (stereo not given), the fluorescence inhibition was 6.63% (inactive) and the growth inhibition is 6.94%.

Take `O=C1N=C(N2CCOCC2)S/C1=C\C=C/c1ccccc1`: the fluorescence inhibition was 16.7% (inactive) and the growth inhibition stood at 6.03%.

In the case of `CCN1C(=O)C2C(c3ccc(-c4cccc(Cl)c4)cc3)N[C@@](C)(C(=O)OC)C2C1=O` (stereo not given in full), the fluorescence inhibition was 8.93% (inactive) and the growth inhibition is 17.5%.

As for `OCC1OC(O)C(O)C1O` (stereo not given), the fluorescence inhibition is 1.54% (inactive) and the growth inhibition was -8.94%.

In the case of `CCOC(=O)c1cc(C)sc1N=CC1C(=O)CC(C)(C)CC1=O`, the fluorescence inhibition is 5.08% (inactive) and the growth inhibition was 4.24%.

Turning to `N#Cc1ccc(OCC(=O)NN=CC2CC=CCC2)cc1` (stereo not given), the fluorescence inhibition was 15.6% (inactive) and the growth inhibition is 1.47%.

Turning to `CCN(CC)c1ccc(C=NNS(=O)(=O)c2cccc([N+](=O)[O-])c2)cc1`, the fluorescence inhibition is -5.38% (inactive) and the growth inhibition was determined as 0.14%.

Consider `O=C1NC(Cc2ccccc2)C(=O)N2C1C[C@]1(Br)c3ccccc3N(S(=O)(=O)c3ccccc3)C21` (stereo not given in full), for which the fluorescence inhibition is 4.31% (inactive) and 12.8% (inactive); the growth inhibition is 6.26% and 10.9%.

For `COC(=O)C1C[C@@]2(Br)c3ccccc3N(S(=O)(=O)c3ccccc3)C2N1C(=O)OC` (stereo not given in full), the fluorescence inhibition is -0.203% (inactive) and the growth inhibition is -1.54%.

As for `Cc1ccc(-c2c(C(=O)NN=Cc3ccc(C)o3)nnn2-c2nonc2N)cc1`, the fluorescence inhibition was 3.86% (inactive) and the growth inhibition was determined as 8.97%.

In the case of `O=C(Cc1cc(=O)[nH][nH]1)NN=Cc1ccccc1Cl`, the fluorescence inhibition is -6.7% (inactive) and the growth inhibition is 3.17%.

With `CC(=NNC(=O)OC(C)(C)C)c1ccc(-n2ccnc2)cc1`, the fluorescence inhibition is 11.1% (inactive) and the growth inhibition was 15.9%.

Take `Cc1cc(SCC(=O)NN=Cc2ccccc2C(=O)O)c(C)cc1Br`: the fluorescence inhibition is 0.764% (inactive) and the growth inhibition was -1.84%.

As to `CC(=NNC(=S)NC1CCCCC1)c1ccc(OC(F)F)cc1OC(F)F`, the fluorescence inhibition was 2.47% (inactive) and the growth inhibition worked out at 1.1%.

Take `CCCCNC(=O)CN1C(=O)NC(Cc2ccccc2)(Cc2ccccc2)C1=O`: the fluorescence inhibition was 3.73% (inactive) and the growth inhibition worked out at 16.6%.

Regarding `CC(=O)OCC1OC(CC=NOCC(O)C2OC3OC(C)(C)OC3C2O)C=CC1OC(C)=O` (stereo not given), the fluorescence inhibition was 9.33% (inactive) and the growth inhibition was 7.61%.

For the compound `O=C(NN=CC1CC2CCC1C2)C1CC1` (stereo not given), the fluorescence inhibition is -1.06% (inactive) and the growth inhibition was -3.88%.

For `O=[N+]([O-])c1ccc(Cl)cc1NN=Cc1ccncc1`, the fluorescence inhibition is 6.88% (inactive) and the growth inhibition was found to be -1.48%.

Regarding `COc1ccc(-c2nn(-c3ccccc3)cc2C=NNC(=O)c2cccc(S(=O)(=O)Nc3ccccc3OC)c2)cc1`, the fluorescence inhibition is 12.6% (inactive) and the growth inhibition is 0.139%.

With `C/C(C=NNC(=O)Cc1cccs1)=C\c1ccco1`, the fluorescence inhibition was 8.51% (inactive) and the growth inhibition came out at 5.57%.

In the case of `COc1ccc(C2C=CCN(S(C)(=O)=O)C(C)C(=O)N2Cc2ccc(F)cc2)cc1` (stereo not given), the fluorescence inhibition was 18% (inactive) and the growth inhibition turned out to be 13.9%.

On to `CC1CC2C3CCC4=CC(=O)C=C[C@]4(C)[C@@]3(F)C(O)C[C@]2(C)C1C(=O)CO` (stereo not given in full), for which the fluorescence inhibition was -3.35% (inactive) and the growth inhibition was 0.308%.

With `CC(C)(C)NS(=O)(=O)c1ccc(NC(=O)NC2CCCCC2)cc1`, the fluorescence inhibition is 3.29% (inactive) and the growth inhibition came to 2.76%.

`Cc1sc2nc(C)n(N=Cc3ccc(O)cc3)c(=O)c2c1C`: the fluorescence inhibition is 8.51% (inactive) and the growth inhibition stood at 1.4%.

With `C[C@@]12CCC=CC1C(c1ccc(C(F)(F)F)cc1)N(Cc1ccccc1)C2=O` (stereo not given in full), the fluorescence inhibition is 11.1% (inactive) and the growth inhibition is 10.9%.

For the compound `[O-]C1=N[N+](=Cc2ccc(Cl)cc2)CC1`, the fluorescence inhibition is 9.03% (inactive) and the growth inhibition was found to be 2.77%.

For `O=[N+]([O-])c1ccccc1NN=Cc1cccc(O)c1O`, the fluorescence inhibition is 9.33% (inactive) and the growth inhibition was 0.684%.

For `C=C1CC(C(=O)NN=Cc2ccc(O)cc2)C1`, the fluorescence inhibition is 2.24% (inactive) and the growth inhibition came out at 7.43%.

For `CC(CC(=O)Nc1ccc(Cl)cc1Cl)=NNC(=O)C(=O)N1CCCC1`, the fluorescence inhibition was 11% (inactive) and the growth inhibition came out at 5.91%.

Regarding `C=C1CCN(C(C(=O)NCc2ccc(OC)cc2)C(C)C)S(=O)(=O)c2ccccc21` (stereo not given), the fluorescence inhibition was 1.86% (inactive) and the growth inhibition was 4.01%.

`COc1cccc(C=NNc2ncnc3c2ncn3Cc2ccccc2)c1O`: the fluorescence inhibition is 7.12% (inactive) and the growth inhibition was 2.3%.

Regarding `CCn1c(SCC(=O)NN=C(C)c2ccco2)nnc1-c1ccccc1`, the fluorescence inhibition was -6.87% (inactive) and the growth inhibition is -5.95%.
